Experimental data reported in PubChem BioAssay (NCI).
Compounds without any hit were thinned out: in the full panel of roughly 79,000, 15% have a hit. Active and inactive are the calls of the source. Cut-off read from the data, not from the text of the source: active = growth inhibition above about 70%; inactive = the rest.

Legend:
[1] = NCI Yeast Anticancer Drug Screen. Data for the rad50 strain (AID 155);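 note: 0% = growth of vehicle-only cultures of the same strain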; details: S. cerevisiae rad50 strain growth inhibition, active compounds read high
Method in brief: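 A DNA repair-deficient yeast mutant serves as the test organism; compound-induced growth inhibition is calculated against vehicle-treated cells.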

[2] = NCI Yeast Anticancer Drug Screen. Data for the mec2-1 strain (AID 157); details: S. cerevisiae mec2-1 strain, active compounds read high
Method in brief: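 Mutant yeast (mec2-1) grown with compound; growth inhibition relative to vehicle control reported.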

[3] = NCI Yeast Anticancer Drug Screen. Data for the sgs1 mgt1 strain (AID 161);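 note: 0% = growth of cultures given vehicle only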; details: S. cerevisiae sgs1 mgt1 strain, active compounds read high
Method in brief: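 Growth of a repair-deficient yeast mutant was monitored after compound treatment and expressed as inhibition relative to vehicle-treated cultures.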

[4] = NCI Yeast Anticancer Drug Screen. Data for the cln2 rad14 strain (AID 165);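 note: 0% = growth equal to vehicle treated cultures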; details: S. cerevisiae cln2 rad14 strain, active compounds read high
Method in brief: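 Readout is yeast growth inhibition versus vehicle-treated controls, using a strain with cln2 and rad14 alterations exposed to compound.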

[5] = NCI Yeast Anticancer Drug Screen. Data for the bub3 strain (AID 167); details: S. cerevisiae bub3 mutant strain, active compounds read high
Method in brief: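 Inhibition values come from growth of compound-treated mutant yeast normalised to vehicle-treated controls.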

[6] = NCI Yeast Anticancer Drug Screen. Data for the mlh1 rad18 strain (AID 175); details: S. cerevisiae mlh1 rad18 strain growth inhibition, active compounds read high
Method in brief: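 Genetically defined yeast (DNA repair-deficient) exposed to compounds; growth inhibition determined relative to vehicle.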

[7] = at 5.0 µM (retest, dose inferred, filed as 0.5)
[8] = at 50.0 µM (retest, dose inferred, filed as 5.0)

Measured: growth inhibition

CCCOc1ccc(/C=N/NC(N)=S)cc1
inactive: [1]; [7] 16% | [1]; at 50.0 µM 42.1% | [2]; [7] 0% | [2]; [8] 50% | [2]; at 50.0 µM 59.5% | [3]; [7] 16% | [3]; at 50.0 µM 69.7% | [4]; [7] 7% | [4]; [8] 65% | [5]; [7] -72% | [5]; at 50.0 µM 63.7% | [6]; [7] 12% | [6]; at 50.0 µM 67.3%
active: [1]; [8] 73% | [3]; [8] 74% | [4]; at 50.0 µM 76.5% | [5]; [8] 70% | [6]; [8] 75%

CC1C=CC(C)C2C(=O)C3C(C)C=CC(C)C3C(=O)C12 (stereo not given)
inactive: [1]; [7] 0% | [1]; [8] -7% | [1]; at 50.0 µM -10.3% | [2]; [7] 6% | [2]; [8] 14% | [2]; at 50.0 µM -6.45% | [3]; [7] -1% | [3]; [8] 9% | [3]; at 50.0 µM 3.65% | [4]; [7] 18% | [4]; [8] 23% | [4]; at 50.0 µM 38.5% | [5]; [7] -12% | [5]; [8] 0% | [5]; at 50.0 µM 18.9% | [6]; [7] 1% | [6]; [8] -7% | [6]; at 50.0 µM 8.9%

CCOP(=O)(OCC)/C(C#N)=C/c1coc2cc(C)cc(C)c2c1=O
inactive: [1]; [7] 19% | [2]; [7] -7% | [3]; [7] -10% | [4]; [7] 0% | [4]; at 50.0 µM 59% | [5]; [7] -9% | [6]; [7] 26%
active: [1]; [8] 99% | [1]; at 50.0 µM 86.7% | [2]; [8] 100% | [2]; at 50.0 µM 91.9% | [3]; [8] 99% | [3]; at 50.0 µM 78% | [4]; [8] 99% | [5]; [8] 98% | [5]; at 50.0 µM 87.2% | [6]; [8] 99% | [6]; at 50.0 µM 82.2%

Nc1ccc2ccccc2c1N=Nc1ccccc1
inactive: [1]; [7] 6% | [2]; [7] 0% | [3]; [7] 3% | [4]; [7] -8% | [5]; [7] 0% | [6]; [7] 2%
active: [1]; [8] 97% | [1]; at 50.0 µM 98.3% | [2]; [8] 99% | [2]; at 50.0 µM 99% | [3]; [8] 98% | [3]; at 50.0 µM 99.1% | [4]; [8] 96% | [4]; at 50.0 µM 96.6% | [5]; [8] 98% | [5]; at 50.0 µM 98.5% | [6]; [8] 92% | [6]; at 50.0 µM 97.6%

O=C([O][Sb]([O]C(=O)C(Cl)(Cl)Cl)([c]1ccccc1)([c]1ccccc1)[c]1ccccc1)C(Cl)(Cl)Cl
active: [1]; [8] 76% | [3]; [8] 77% | [5]; [8] 76% | [6]; [8] 79%
inactive: [1]; [7] 12% | [1]; at 50.0 µM 41% | [2]; [7] 7% | [2]; [8] 56% | [2]; at 50.0 µM 29.2% | [3]; [7] 10% | [3]; at 50.0 µM 67.1% | [4]; [7] -5% | [4]; [8] 55% | [4]; at 50.0 µM 11.9% | [5]; [7] 6% | [5]; at 50.0 µM -69.9% | [6]; [7] 3% | [6]; at 50.0 µM 66.7%
